Results from PubChem BioAssay AID1159580 (chemical genetic matrix, 2015).
The campaign covered roughly 5,500 compounds. About 2,000 (36%) were called active. Not shown: some 18% with an inconclusive outcome. Cut-off read from the data, not from the text of the source: active = normalized growth mostly below about 0.91 (no sharp cut-off); inconclusive = no clear call, values can overlap the other calls; inactive = mostly above about 0.92. This is one part of the list.

Test: chemical genetic growth profiling, strain panel (AID 1159580);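 note: tested at 20 µM; growth read once vehicle control cultures reached saturation at 30 °C; 1 = growth at the plate median or of vehicle wells; lower values mean less growth of the strain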
Conditions: growth OD

Measured: normalized growth

COc1ccc2cc1Oc1ccc(cc1)C[C@H]1c3cc(c(OC)cc3CCN1C)Oc1c(OC)c(OC)cc3c1[C@H](C2)N(C)CC3
inactive: S. cerevisiae deletion strains, locus YKL009W, strain mrt4, stronger effect = lower value 1.02 | S. cerevisiae deletion strains, locus YKL068W, stronger effect = lower value 1.01 | S. cerevisiae deletion strains, locus YKL085W, strain MDH1 (second series), stronger effect = lower value 1.01 | S. cerevisiae deletion strains, locus YKL085W, strain MDH1, stronger effect = lower value 1.01 | S. cerevisiae deletion strains, locus YKL160W, strain elf1, stronger effect = lower value 0.99 | S. cerevisiae deletion strains, locus YKL190W, strain CNB1, stronger effect = lower value 1.01 | S. cerevisiae deletion strains, locus YKR001C, strain vps1, stronger effect = lower value 0.973 | S. cerevisiae deletion strains, locus YKR026C, strain gcn3, stronger effect = lower value 1 | S. cerevisiae deletion strains, locus YKR091W, strain srl3, stronger effect = lower value 1 | S. cerevisiae deletion strains, locus YLL001W, strain dnm1, stronger effect = lower value 0.986 | S. cerevisiae deletion strains, locus YLL026W, stronger effect = lower value 1 | S. cerevisiae deletion strains, locus YLL041C, strain sdh2, stronger effect = lower value 1 | S. cerevisiae deletion strains, locus YLR027C, strain aat2, stronger effect = lower value 1.01 | S. cerevisiae deletion strains, locus YLR039C, strain RIC1, stronger effect = lower value 0.94 | S. cerevisiae deletion strains, locus YLR058C, strain SHM2, stronger effect = lower value 1.01 | S. cerevisiae deletion strains, locus YLR102C, strain apc9, stronger effect = lower value 1.01 | S. cerevisiae deletion strains, locus YLR113W, strain HOG1, stronger effect = lower value 1.07 | S. cerevisiae deletion strains, locus YLR221C, strain rsa3, stronger effect = lower value 1.01 | S. cerevisiae deletion strains, locus YLR258W, strain gsy2, stronger effect = lower value 1.01 | S. cerevisiae deletion strains, locus YLR262C, strain YPT6 (second series), stronger effect = lower value 0.975 | S. cerevisiae deletion strains, locus YLR262C, strain YPT6, stronger effect = lower value 0.993 | S. cerevisiae deletion strains, locus YLR268W, strain sec22, stronger effect = lower value 1.01 | S. cerevisiae deletion strains, locus YLR320W, strain mms22, stronger effect = lower value 0.987 | S. cerevisiae deletion strains, locus YLR330W, strain CHS5, stronger effect = lower value 1.02 | S. cerevisiae deletion strains, locus YLR342W, strain FKS1 (second series), stronger effect = lower value 0.885 | S. cerevisiae deletion strains, locus YLR342W, strain FKS1, stronger effect = lower value 1.01 | S. cerevisiae deletion strains, locus YLR357W, strain rsc2, stronger effect = lower value 0.977 | S. cerevisiae deletion strains, locus YLR370C, strain arc18, stronger effect = lower value 0.914 | S. cerevisiae deletion strains, locus YLR371W, strain rom2, stronger effect = lower value 1.01 | S. cerevisiae deletion strains, locus YLR384C, strain iki3, stronger effect = lower value 1.01 | S. cerevisiae deletion strains, locus YLR418C, strain cdc73, stronger effect = lower value 0.96 | S. cerevisiae deletion strains, locus YML016C, strain PPZ1, stronger effect = lower value 1 | S. cerevisiae deletion strains, locus YML032C, strain rad52, stronger effect = lower value 1.01 | S. cerevisiae deletion strains, locus YML120C, strain ndi1, stronger effect = lower value 1.02 | S. cerevisiae deletion strains, locus YML124C, strain tub3, stronger effect = lower value 1.02 | S. cerevisiae deletion strains, locus YMR058W, strain fet3, stronger effect = lower value 1 | S. cerevisiae deletion strains, locus YMR078C, strain ctf18, stronger effect = lower value 1.02 | S. cerevisiae deletion strains, locus YMR125W, strain sto1, stronger effect = lower value 0.992 | S. cerevisiae deletion strains, locus YMR129W, stronger effect = lower value 1.02 | S. cerevisiae deletion strains, locus YMR205C, strain PFK2, stronger effect = lower value 0.963 | S. cerevisiae deletion strains, locus YMR223W, strain ubp8, stronger effect = lower value 0.986 | S. cerevisiae deletion strains, locus YMR231W, strain pep5, stronger effect = lower value 1.01 | S. cerevisiae deletion strains, locus YMR263W, strain SAP30, stronger effect = lower value 1 | S. cerevisiae deletion strains, locus YMR307W, strain GAS1, stronger effect = lower value 0.966 | S. cerevisiae deletion strains, locus YNL067W, strain RPL9B, stronger effect = lower value 1.01 | S. cerevisiae deletion strains, locus YNL071W, strain lat1, stronger effect = lower value 0.998 | S. cerevisiae deletion strains, locus YNL128W, strain TEP1, stronger effect = lower value 1.01 | S. cerevisiae deletion strains, locus YNL153C, strain GIM3, stronger effect = lower value 0.995 | S. cerevisiae deletion strains, locus YNL183C, strain NPR1, stronger effect = lower value 0.999 | S. cerevisiae deletion strains, locus YNL209W, strain ssb2, stronger effect = lower value 0.995 | S. cerevisiae deletion strains, locus YNL233W, strain BNI4, stronger effect = lower value 0.995 | S. cerevisiae deletion strains, locus YNL248C, strain rpa49, stronger effect = lower value 1.01 | S. cerevisiae deletion strains, locus YNL250W, strain rad50, stronger effect = lower value 1.02 | S. cerevisiae deletion strains, locus YNL271C, strain bni1, stronger effect = lower value 1.01 | S. cerevisiae deletion strains, locus YNL298W, strain CLA4, stronger effect = lower value 1.01 | S. cerevisiae deletion strains, locus YNL322C, strain KRE1 (second series), stronger effect = lower value 1.01 | S. cerevisiae deletion strains, locus YNL322C, strain KRE1, stronger effect = lower value 1.02 | S. cerevisiae deletion strains, locus YNR049C, strain mso1, stronger effect = lower value 0.991 | S. cerevisiae deletion strains, locus YNR052C, strain pop2, stronger effect = lower value 0.968 | S. cerevisiae deletion strains, locus YOL006C, strain TOP1, stronger effect = lower value 0.632 | S. cerevisiae deletion strains, locus YOL012C, strain htz1 0.904 | S. cerevisiae deletion strains, locus YOL147C, strain pex11, stronger effect = lower value 1.01 | S. cerevisiae deletion strains, locus YOR001W, strain rrp6, stronger effect = lower value 1 | S. cerevisiae deletion strains, locus YOR061W, strain CKA2, stronger effect = lower value 0.993 | S. cerevisiae deletion strains, locus YOR069W, strain VPS5, stronger effect = lower value 1.01 | S. cerevisiae deletion strains, locus YOR070C, strain gyp1, stronger effect = lower value 1 | S. cerevisiae deletion strains, locus YOR080W, strain dia2, stronger effect = lower value 0.995 | S. cerevisiae deletion strains, locus YOR083W, strain WHI5, stronger effect = lower value 0.968 | S. cerevisiae deletion strains, locus YOR106W, strain vam3, stronger effect = lower value 0.961 | S. cerevisiae deletion strains, locus YOR136W, strain idh2, stronger effect = lower value 0.999 | S. cerevisiae deletion strains, locus YOR144C, strain elg1, stronger effect = lower value 1.01 | S. cerevisiae deletion strains, locus YOR184W, strain ser1, stronger effect = lower value 1.02 | S. cerevisiae deletion strains, locus YOR231W, strain MKK1, stronger effect = lower value 0.974 | S. cerevisiae deletion strains, locus YOR265W, strain rbl2, stronger effect = lower value 0.984 | S. cerevisiae deletion strains, locus YOR290C, strain snf2, stronger effect = lower value 0.937 | S. cerevisiae deletion strains, locus YOR316C, strain cot1, stronger effect = lower value 1.01 | S. cerevisiae deletion strains, locus YPL051W, strain arl3, stronger effect = lower value 0.982 | S. cerevisiae deletion strains, locus YPL055C, strain LGE1, stronger effect = lower value 0.975 | S. cerevisiae deletion strains, locus YPL078C, strain atp4, stronger effect = lower value 0.974 | S. cerevisiae deletion strains, locus YPL106C, strain sse1, stronger effect = lower value 0.984 | S. cerevisiae deletion strains, locus YPL240C, strain hsp82, stronger effect = lower value 1.01 | S. cerevisiae deletion strains, locus YPL241C, strain CIN2, stronger effect = lower value 1 | S. cerevisiae deletion strains, locus YPL256C, strain CLN2, stronger effect = lower value 1.02 | S. cerevisiae deletion strains, locus YPR119W, strain clb2, stronger effect = lower value 1.01 | S. cerevisiae deletion strains, locus YPR141C, strain kar3, stronger effect = lower value 1.02 | S. cerevisiae deletion strains, locus YPR163C, strain tif3, stronger effect = lower value 0.987 | S. cerevisiae deletion strains, locus YPR167C, strain met16, stronger effect = lower value 1.01 | S. cerevisiae deletion strains, strain wtn01, stronger effect = lower value 1 | S. cerevisiae strains, strain wild type, stronger effect = lower value 0.981
active: S. cerevisiae deletion strains, locus YNL307C, strain MCK1, stronger effect = lower value 0.902 | S. cerevisiae deletion strains, locus YOR270C, strain vph1, stronger effect = lower value 0.723
